TDP1 cell noCPT: qHTS for Inhibitors of human tyrosyl-DNA phosphodiesterase 1 (TDP1): qHTS in cells in absence of CPT | DT40 Tdp1-/- hTDP1 cells, no CPT, ATP luminescence, 48 h | Potency, µM (highest dose often 46.2 µM), for the others: at the highest dose activity change, negative = growth inhibition, usual class: inhibitors | 15% of 420,000 active | AID 686978, 2013; also: potency is read from the fitted curve at half-maximal effect; nearly all actives have a fitted effect of over 55% in size
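Growth of hTDP1-complemented DT40 Tdp1-knockout cells is measured by ATP luminescence after at least 48 hr compound exposure at 37 °C, with DMSO substituting for the 20 nM CPT used in the parallel screen.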
HT1080-NT tox: kills 2HG-producing HT-1080-NT fibrosarcoma cells. 1.6% of 360,000 active. HT-1080-NT fibrosarcoma viability, CellTiter-Glo ATP luminescence, 48 h. Potency, µM (titrated, usually from 46.1 µM), for inactives: at the top dose activity, negative = less viability, usual class: cytotoxic;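 also: NT is the 2HG producing partner of a matched IDH1 knockdown line; potency is read from the fitted curve at half-maximal effect; 0% = DMSO-treated cells and -100% = media-only wells without cells; nearly all actives have a fitted effect of over 55% in size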
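Toxicity toward the 2HG-producing NT line was scored as %Activity, normalised to DMSO and no-cell wells, from CellTiter-Glo luminescence after 48 hours' treatment.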
IL-1B inflam inh: blocks inflammasome-driven IL-1 beta release; THP-1 LPS/ATP IL-1B secretion, AlphaLISA, 16 h; hits give low values; activity change, % at 57.5 µM; 4.7% of 360,000 active; in the data active = activity change below about -50%; inconclusive = mostly about -30% to -49%
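Secreted IL-1B measured by AlphaLISA bead assay after 16 h compound exposure of THP-1 cells; compounds (final up to 57.5 uM) added 1 h before LPS (250 ng/mL) and ATP (1.25 mM) stimulation; lower signal means less secretion.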
HT1080 IDH1KD tx: toxicity to HT-1080 IDH1 knockdown cells (counter line) | AID 686971 | HT-1080 IDH1 knockdown viability, ATP luminescence, 48 h | 2% of 360,000 active | Potency, µM (top dose mostly 46.1 µM), for inactives: at the highest dose activity, negative = toxicity, usual class: cytotoxic;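 also: potency is read from the fitted curve at half-maximal effect; 0% = DMSO wells and -100% = cell-free medium wells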
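Using the IDH1-knockdown HT-1080 line run in the same batch and compound series as the NT line, viability after 48 h at 37 °C was determined by CellTiter-Glo luminescence and expressed as % activity.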
DT40 TDP1 CPT: DT40-hTDP1 cell growth loss with CPT; chicken DT40 Tdp1-/-;hTDP1 cells + 20 nM CPT, ATP luminescence, 48 h; Potency, µM (top dose mostly 46.2 µM), without a hit: top-dose activity change, negative = growth inhibition, usual class: inhibitors; 12% of 420,000 active; also: potency is read from the fitted curve at half-maximal effect; nearly all actives have a fitted effect of over 55% in size
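Chicken DT40 Tdp1-/- cells complemented with human TDP1, 400 cells/well, exposed to compounds plus 20 nM camptothecin for at least 48 h at 37 C; viability read as ATP content by CellTiter-Glo luminescence.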
Numbers without * were called inactive; ? = inconclusive; nt = no result shown; [ ] = another dose, or the depositor's remark. Sampled rows, rich in hits. Any-hit rate of the full collection: about 19%. Unless noted, calls follow the shape of the dose curve; as a rule, active = well fitted curve in the direction sought with a large enough effect; inconclusive = small, poorly fitted or top-dose-only effect, or another doubt; inactive = no such curve, though single readings can be large; an effect the other way counts as inactive or inconclusive. Unless noted, % is scaled to controls: 0 for no effect and ±100 for the full control effect.

SMILES | TDP1 cell noCPT | HT1080-NT tox | IL-1B inflam inh | HT1080 IDH1KD tx | DT40 TDP1 CPT
CC(=O)Nc1ccc(-c2csc(NC(=O)C3CSC4(C)CCC(=O)N34)n2)cc1 (stereo unspecified) | ? | -5% | -11 | -11% | -14%
CCC[C@@H]1Cc2ccccc2N1C(C)=O | -26% | 8% | 18 | 7% | ?
COc1ccccc1NC(=O)CN(c1ccc([N+](=O)[O-])cc1)S(=O)(=O)c1ccccc1 | -20% | 3% | 1 | -4% | 11%
O=C(c1ccc(N2C(=O)c3ccccc3C2=O)cc1)N1CCN(S(=O)(=O)c2ccccc2F)CC1 | -28% | -2% | 16 | -1% | -2%
Cc1cccc(-n2c(-c3ccco3)n[nH]c2=S)c1 | -27% | 16% | 13 | 25% | -8%
COc1cc(Cl)c(C)cc1NC(=O)CN1CCN(C(=O)c2cccs2)CC1 | ? | -14% | -19 | -16% | ?
O=C(NC(Cc1c[nH]c2ccccc12)C(=O)O)c1cccc(S(=O)(=O)N2CCCCC2)c1 (stereo unspecified) | 2% | -2% | 14 | -1% | 2%
O=C(c1cc(-c2ccccc2)nn1-c1ccccc1)N1CCN(S(=O)(=O)c2c(F)cccc2F)CC1 | ? | 2% | -9 | 0% | 13µM*
COc1ccc(Cn2c(CCC(=O)Nc3ccccc3)nc3cccnc32)cc1 | -22% | -27% | -2 | ? | 3%
CC(=O)NNC(=O)CN1C(=O)/C(=C/c2ccccc2)SC1=S | 18% | 6% | -13 | 12% | -9%
COc1cccc(/C=C/C(=O)OCC(=O)NCCCc2ccccc2)c1OC | 4% | 7% | 24 | 7% | -15%
O=C(c1ccccc1Cl)n1nc(-c2cccnc2)nc1NCc1ccc(F)cc1 | ? | nt | nt | nt | -19%
CCN(CC)C(=O)C1=C(C)N(Cc2ccccc2)C(=O)C(CC(=O)NCc2cccs2)C1 (stereo unspecified) | -28% | 3% | -12 | 6% | ?
COc1ccccc1-c1cc(NC=O)c2ncc(-c3ccc(F)cc3)n2c1 | 18µM* | ? | -23 | 18µM* | 13µM*
Cc1cc(OCC(=O)Nc2ccncc2)ccc1Br | 23µM* | -10% | -14 | -3% | ?
O=C(CCNS(=O)(=O)c1ccc2c(c1)CCN2C(=O)C1CC1)N1CCN(c2ccc(F)cc2)CC1 | 9.2µM* | nt | nt | nt | 3.3µM*
Nc1c(C(=O)Nc2ccccc2)sc2nc3c(cc12)CN(Cc1ccccc1)CC3 | 23µM* | nt | nt | nt | ?
O=C(C[n+]1cc(-c2ccc(F)cc2)n2c1CCC2)N1c2ccccc2Sc2ccccc21 | 13µM* | -12% | -50* | -12% | 15µM*
COc1cc(/C=C(/C(=O)O)c2ccc(-c3ccccc3)cc2)cc(OC)c1OC | ? | ? | 33 | 9.2µM* | ?
CCOc1ccc(N2C(=O)C3C4C=CC([C@H]5CC45)[C@@H]3C2=O)cc1 (stereo partly specified) | -27% | 8% | 18 | 5% | ?
O=C(NCc1ccccc1)c1c(Cl)nc(Cl)c(Cl)c1Cl | 18µM* | 10µM* | -107* | 7.3µM* | ?
Cc1ccc(Cn2cc(CN3CC(N4CCCC4)CS3(=O)=O)nn2)cc1 (stereo unspecified) | -23% | 20% | -20 | ? | -2%
CCN1/C(=C/c2ccc3cc(C)cc(C)c3[n+]2CC)Sc2cc(C)ccc21 | 0.18µM* | 7.3µM* | -97* | ? | 0.65µM*
O=C(Nc1ccon1)c1cc2c(s1)CCCCCC2 | -13% | -4%[9.24 µM] | 0 | -1% | -4%
O=C(NC1CCCCC1)C(c1ccccc1F)N(Cc1ccco1)C(=O)Cn1nnc2ccccc21 (stereo unspecified) | 18µM* | -8% | -7 | -1% | ?
SMILES | TDP1 cell noCPT | HT1080-NT tox | IL-1B inflam inh | HT1080 IDH1KD tx | DT40 TDP1 CPT
NC(=S)N=Nc1c(O)n(CCCl)c2ccc(Cl)cc12 | 23µM* | -21% | -9 | ? | ?
O=C(NCc1ccccc1)c1nc(S(=O)(=O)Cc2ccccc2)ncc1Cl | 2.3µM* | ? | -98* | ? | 2.9µM*
O=C(C[C@@H]1C/C=C\CC[C@@H](Cc2ccc(F)cc2)C(=O)OC[C@@H]2CCCN2C1=O)N[C@H](CO)Cc1ccccc1 | 18µM* | -1% | -7 | -7% | 16µM*
COC(=O)C[C@@H]1CC[C@H](NC(=O)c2ccc3c(c2)OCO3)[C@@H](CO)O1 | 7% | 25% | 24 | 14% | -7%
CC(=O)c1cccc(NC(=O)COC(=O)c2ccc(S(C)(=O)=O)c([N+](=O)[O-])c2)c1 | 10µM* | ? | -89* | ? | 6.3µM*
COc1ccc(CCNC(=O)c2nc3ncccn3n2)cc1OC | 16µM* | 6% | -3 | 8% | ?
Cc1ccc(Cc2nc3ccccc3n2C(CCc2ccccc2)c2nc3ccccc3[nH]2)cc1 (stereo unspecified) | 18µM* | -5% | -69* | -2% | ?
CCn1c(SCC(=O)NC2CCCCC2)nnc1C(C)NC(=O)c1ccccc1F (stereo unspecified) | -13% | 13% | 4 | -1% | 6%
O=[N+]([O-])c1ccc(CS(=O)c2ccccc2)cc1 (stereo unspecified) | -12% | 1% | 12 | 10% | -11%
N#CCCN(C(=S)NC(=O)C1CCCCC1)c1ccccc1F | -6% | 9% | -5 | 8% | 6%
Cc1ccc(NS(=O)(=O)c2ccc(-c3cnc(C4CC4)o3)cc2)c(C)c1 | 1µM* | ? | 35 | 0.82µM* | 1.5µM*
COc1ccc(N2C(=O)C(CC(=O)Nc3ccccc3)N(CCc3ccc(OC)c(OC)c3)C2=O)cc1 (stereo unspecified) | -24% | -1% | 22 | 8% | -15%
CN1CCN(c2ncc3nc(CCc4ccccc4)c(=O)n(Cc4ccc(F)cc4)c3n2)CC1 | 15µM* | nt | nt | nt | ?
N#Cc1ccc(CN2CCN(CC(=O)NCCc3ccc(Cl)cc3Cl)CC2)cc1 | 21µM* | ? | ? | ? | 21µM*
O=C(CN1C(=O)c2ccccc2C1=O)Oc1ccc(Cl)cc1 | 7% | -11% | 16 | -5% | -19%
COc1ccc(S(=O)(=O)N(C)C[C@H]2Oc3ccc(NC(=O)C4CCCCC4)cc3C(=O)N([C@H](C)CO)C[C@@H]2C)cc1 | -27% | -26% | 0 | 3% | -23%
COc1ccc(S(=O)(=O)n2cnc3cc(C)c(C)cc32)cc1 | ? | -2% | -6 | -12% | ?
CN(C)/C=N/C1=C(C#N)C(c2cccs2)c2ccc3ccccc3c2O1 (stereo unspecified) | 4.1µM* | 7.3µM* | 85 | 7.3µM* | 4.1µM*
CCOC(=O)c1ccc(-c2ccc(/C=C(\C#N)C(=O)NCc3cccs3)o2)cc1 | 18µM* | -1% | 10 | -2% | 23µM*
Cc1cccc(N2CCN(CCCNc3ncnc4onc(-c5ccc(F)cc5)c34)CC2C)c1 (stereo unspecified) | 21µM* | nt | nt | nt | ?
O=C(O)c1ccc(N/N=C/c2ccc(-c3cc(Cl)ccc3Cl)o2)cc1 | ? | ? | ? | 16µM* | 26µM*
CCOC(=O)CN1C2=NCCN2c2ccccc21 | -7% | 7% | 18 | 3% | 5%
CN(C)c1ccc(Cn2ccc3ccccc32)cc1 | 22µM* | nt | nt | nt | -30%

Bioassay records from PubChem.
